Reference: PMC7862700, “An all-to-all approach to the identification of sequence-specific readers for epigenetic DNA modifications on cytosine”

How the values were obtained:
Assay in all cases: DAPPL (digital affinity profiling via proximity ligation, sequencing); 10 mM Tris-HCl pH 7.5, 50 mM NaCl, 1 mM DTT, 4% glycerol, room temperature, 30 min; GST-TFs on glutathione beads, 16-mer random dsDNA library, 0.1% formaldehyde crosslink after washing; high values mean tight binding
FLI1 = molecular target: T1, FLI1 (Homo sapiens, UniProt Q01543 1-452); conditions: protein: recombinant; tags: N-terminal GST; dsDNA, one strand shown
T1 sequence: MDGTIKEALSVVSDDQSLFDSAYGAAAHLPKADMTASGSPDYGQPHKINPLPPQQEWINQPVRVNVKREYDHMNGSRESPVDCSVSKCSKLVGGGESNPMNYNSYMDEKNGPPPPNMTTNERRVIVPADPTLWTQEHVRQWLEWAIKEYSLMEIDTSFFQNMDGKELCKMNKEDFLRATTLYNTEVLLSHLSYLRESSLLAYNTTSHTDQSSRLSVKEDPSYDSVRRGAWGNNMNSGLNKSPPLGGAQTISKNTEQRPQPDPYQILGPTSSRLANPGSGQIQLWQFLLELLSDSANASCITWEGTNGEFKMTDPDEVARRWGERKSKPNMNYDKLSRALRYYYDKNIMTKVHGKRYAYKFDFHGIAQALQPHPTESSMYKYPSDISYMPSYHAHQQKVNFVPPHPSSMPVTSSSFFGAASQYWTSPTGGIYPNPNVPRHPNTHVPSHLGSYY
In short: (§1)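 Binding signal is each hexamer's read frequency for a factor divided by its frequency in the tag-only sample. The factors were GST-fused human transcription factors from yeast, captured on glutathione beads, DNA-barcoded and pooled with that sample. Pools were incubated with 200 nmole of a random double-stranded 16-mer DNA library in Tris/NaCl/DTT/glycerol buffer at room temperature for 30 min, then washed, crosslinked with 0.1% formaldehyde, proximity-ligated with BsaI/T4 ligase (1 h, 37 °C), PCR-amplified and sequenced on an Illumina NextSeq500.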

ELK1 = molecular target: T2, ELK1 (Homo sapiens, UniProt P19419 1-428); conditions: protein: recombinant; tags: N-terminal GST; dsDNA, one strand shown
T2 sequence: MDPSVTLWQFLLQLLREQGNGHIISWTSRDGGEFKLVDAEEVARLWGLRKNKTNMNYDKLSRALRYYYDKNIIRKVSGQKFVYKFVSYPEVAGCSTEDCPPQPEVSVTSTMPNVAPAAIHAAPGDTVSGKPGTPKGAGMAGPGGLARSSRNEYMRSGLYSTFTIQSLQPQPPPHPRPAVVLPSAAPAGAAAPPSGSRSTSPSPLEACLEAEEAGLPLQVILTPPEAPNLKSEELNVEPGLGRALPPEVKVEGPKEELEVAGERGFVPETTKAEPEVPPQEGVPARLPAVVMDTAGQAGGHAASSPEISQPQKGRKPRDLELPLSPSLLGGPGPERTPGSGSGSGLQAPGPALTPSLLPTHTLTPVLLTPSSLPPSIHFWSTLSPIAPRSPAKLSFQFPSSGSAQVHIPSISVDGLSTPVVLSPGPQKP
In short: as §1

GABPA = molecular target: T3, GABPA (Homo sapiens, UniProt Q06546 1-454); conditions: protein: recombinant; tags: N-terminal GST; dsDNA, one strand shown
T3 sequence: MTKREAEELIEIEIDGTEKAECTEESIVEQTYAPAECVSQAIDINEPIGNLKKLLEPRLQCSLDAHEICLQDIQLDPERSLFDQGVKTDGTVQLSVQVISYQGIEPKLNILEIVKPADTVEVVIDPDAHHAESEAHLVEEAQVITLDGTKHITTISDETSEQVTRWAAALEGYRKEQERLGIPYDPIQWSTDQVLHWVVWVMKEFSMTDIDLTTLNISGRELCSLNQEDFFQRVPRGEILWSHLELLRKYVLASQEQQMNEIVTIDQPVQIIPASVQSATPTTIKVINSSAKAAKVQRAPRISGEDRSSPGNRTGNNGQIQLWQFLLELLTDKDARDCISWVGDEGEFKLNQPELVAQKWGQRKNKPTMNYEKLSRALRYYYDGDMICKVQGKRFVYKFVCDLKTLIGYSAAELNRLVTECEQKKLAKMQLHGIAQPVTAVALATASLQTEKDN
In short: as §1

ERG = molecular target: T4, ERG (Homo sapiens, UniProt P11308 1-479); conditions: protein: recombinant; tags: N-terminal GST; dsDNA, one strand shown
T4 sequence: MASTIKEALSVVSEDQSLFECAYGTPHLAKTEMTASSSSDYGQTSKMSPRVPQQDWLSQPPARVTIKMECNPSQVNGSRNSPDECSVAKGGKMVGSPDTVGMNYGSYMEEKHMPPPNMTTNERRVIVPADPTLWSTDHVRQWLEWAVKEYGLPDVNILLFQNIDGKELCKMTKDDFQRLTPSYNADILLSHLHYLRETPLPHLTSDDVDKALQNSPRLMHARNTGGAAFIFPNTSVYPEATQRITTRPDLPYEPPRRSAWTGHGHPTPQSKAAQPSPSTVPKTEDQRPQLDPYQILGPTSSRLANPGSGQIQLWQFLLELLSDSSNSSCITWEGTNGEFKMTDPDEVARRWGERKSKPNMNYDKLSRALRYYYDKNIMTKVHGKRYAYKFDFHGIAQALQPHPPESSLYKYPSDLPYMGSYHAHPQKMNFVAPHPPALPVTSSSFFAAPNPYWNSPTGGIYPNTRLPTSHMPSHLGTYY
In short: as §1

ELF1 = ELF1 (Homo sapiens, UniProt P32519 1-619); conditions: protein: recombinant; tags: N-terminal GST; dsDNA, one strand shown
In short: as §1

EHF = molecular target: T5, EHF (Homo sapiens, UniProt Q9NZC4 1-300); conditions: protein: recombinant; tags: N-terminal GST; dsDNA, one strand shown
T5 sequence: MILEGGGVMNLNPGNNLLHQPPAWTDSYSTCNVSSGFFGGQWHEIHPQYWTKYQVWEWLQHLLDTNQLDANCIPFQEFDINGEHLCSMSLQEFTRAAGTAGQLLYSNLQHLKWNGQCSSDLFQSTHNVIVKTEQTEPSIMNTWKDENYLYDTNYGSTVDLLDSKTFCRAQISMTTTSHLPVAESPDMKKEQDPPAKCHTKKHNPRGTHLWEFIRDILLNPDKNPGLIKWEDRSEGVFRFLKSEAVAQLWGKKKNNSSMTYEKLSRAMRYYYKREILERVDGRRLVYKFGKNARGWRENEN
In short: as §1

SPI1 = SPI1 (Homo sapiens, UniProt P17947 1-270); conditions: protein: recombinant; tags: N-terminal GST; dsDNA, one strand shown
In short: as §1

SPIB = SPIB (Homo sapiens, UniProt Q01892 1-262); conditions: protein: recombinant; tags: N-terminal GST; dsDNA, one strand shown
In short: as §1

ELK3 = molecular target: T6, ELK3 (Homo sapiens, UniProt P41970 1-407); conditions: protein: recombinant; tags: N-terminal GST; dsDNA, one strand shown
T6 sequence: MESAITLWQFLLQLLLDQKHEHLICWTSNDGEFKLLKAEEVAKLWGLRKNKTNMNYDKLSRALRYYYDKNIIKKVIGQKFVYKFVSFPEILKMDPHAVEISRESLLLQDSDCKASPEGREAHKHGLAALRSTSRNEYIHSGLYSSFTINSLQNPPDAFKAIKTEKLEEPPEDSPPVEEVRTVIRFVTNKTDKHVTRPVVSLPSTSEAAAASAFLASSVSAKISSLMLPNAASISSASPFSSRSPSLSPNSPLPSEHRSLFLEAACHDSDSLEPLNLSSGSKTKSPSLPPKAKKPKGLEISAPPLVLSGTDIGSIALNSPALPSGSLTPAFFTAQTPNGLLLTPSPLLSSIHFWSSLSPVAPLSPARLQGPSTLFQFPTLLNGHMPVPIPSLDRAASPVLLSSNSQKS
In short: as §1

FEV = molecular target: T7, FEV (Homo sapiens, UniProt Q99581 1-238); conditions: protein: recombinant; tags: N-terminal GST; dsDNA, one strand shown
T7 sequence: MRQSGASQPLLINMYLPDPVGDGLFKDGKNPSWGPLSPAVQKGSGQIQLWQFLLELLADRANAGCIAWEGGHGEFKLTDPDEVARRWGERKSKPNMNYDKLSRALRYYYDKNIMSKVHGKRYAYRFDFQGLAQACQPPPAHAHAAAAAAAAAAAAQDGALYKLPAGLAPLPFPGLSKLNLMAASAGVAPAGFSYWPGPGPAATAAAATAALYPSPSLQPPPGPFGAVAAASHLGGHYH
In short: as §1

ETV5 = ETV5 (Homo sapiens, UniProt P41161 1-510); conditions: protein: recombinant; tags: N-terminal GST; dsDNA, one strand shown
In short: as §1

HSF1 = HSF1 (Homo sapiens, UniProt Q00613 1-529); conditions: protein: recombinant; tags: N-terminal GST; chain copies: 3; dsDNA, one strand shown
In short: as §1

SPIC = molecular target: T8, SPIC (Homo sapiens, UniProt Q8N5J4 1-248); conditions: protein: recombinant; tags: N-terminal GST; dsDNA, one strand shown
T8 sequence: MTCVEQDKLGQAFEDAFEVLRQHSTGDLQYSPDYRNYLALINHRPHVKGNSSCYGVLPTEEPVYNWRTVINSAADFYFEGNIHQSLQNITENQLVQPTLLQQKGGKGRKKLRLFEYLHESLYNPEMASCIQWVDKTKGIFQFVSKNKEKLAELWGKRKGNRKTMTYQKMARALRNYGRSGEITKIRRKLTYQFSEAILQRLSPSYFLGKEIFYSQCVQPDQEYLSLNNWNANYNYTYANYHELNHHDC
In short: as §1

ELF4 = ELF4 (Homo sapiens, UniProt Q99607 1-663); conditions: protein: recombinant; tags: N-terminal GST; dsDNA, one strand shown
In short: as §1

ELK4 = molecular target: T9, ELK4 (Homo sapiens, UniProt P28324-2 1-405); conditions: protein: recombinant; tags: N-terminal GST; dsDNA, one strand shown
T9 sequence: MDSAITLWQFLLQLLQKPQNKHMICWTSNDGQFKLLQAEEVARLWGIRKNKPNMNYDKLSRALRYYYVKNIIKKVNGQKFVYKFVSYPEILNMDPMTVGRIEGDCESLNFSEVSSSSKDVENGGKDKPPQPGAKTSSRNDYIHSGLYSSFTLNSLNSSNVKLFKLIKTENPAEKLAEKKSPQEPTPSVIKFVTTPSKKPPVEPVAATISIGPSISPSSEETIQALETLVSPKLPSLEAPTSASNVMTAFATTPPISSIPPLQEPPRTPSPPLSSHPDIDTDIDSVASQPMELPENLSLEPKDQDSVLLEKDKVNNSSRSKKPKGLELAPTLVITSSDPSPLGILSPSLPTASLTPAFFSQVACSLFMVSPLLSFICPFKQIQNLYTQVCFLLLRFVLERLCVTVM
In short: as §1

ETV2 = molecular target: T10, ETV2 (Homo sapiens, UniProt O00321 1-342); conditions: protein: recombinant; tags: N-terminal GST; dsDNA, one strand shown
T10 sequence: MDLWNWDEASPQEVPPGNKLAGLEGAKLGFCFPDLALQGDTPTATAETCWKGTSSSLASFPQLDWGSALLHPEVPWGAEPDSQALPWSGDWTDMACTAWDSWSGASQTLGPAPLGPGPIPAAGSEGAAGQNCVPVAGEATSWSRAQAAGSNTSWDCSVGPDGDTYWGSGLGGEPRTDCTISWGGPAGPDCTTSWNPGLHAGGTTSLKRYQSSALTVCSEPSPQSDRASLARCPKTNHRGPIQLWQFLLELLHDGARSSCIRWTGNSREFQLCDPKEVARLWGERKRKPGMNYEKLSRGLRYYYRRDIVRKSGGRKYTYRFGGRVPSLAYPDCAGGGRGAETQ
In short: as §1

ELF3 = molecular target: T11, ELF3 (Homo sapiens, UniProt P78545 1-371); conditions: protein: recombinant; tags: N-terminal GST; dsDNA, one strand shown
T11 sequence: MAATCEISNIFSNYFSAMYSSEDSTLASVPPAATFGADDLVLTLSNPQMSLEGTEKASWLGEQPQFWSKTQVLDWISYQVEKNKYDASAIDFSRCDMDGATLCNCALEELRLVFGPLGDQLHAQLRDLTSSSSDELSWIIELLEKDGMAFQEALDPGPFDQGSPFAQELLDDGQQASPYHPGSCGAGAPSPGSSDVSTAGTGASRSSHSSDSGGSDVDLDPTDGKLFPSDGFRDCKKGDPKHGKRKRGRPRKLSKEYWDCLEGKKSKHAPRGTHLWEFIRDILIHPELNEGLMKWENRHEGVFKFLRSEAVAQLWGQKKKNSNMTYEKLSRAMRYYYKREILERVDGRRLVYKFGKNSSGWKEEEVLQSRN
In short: as §1

CRX = CRX (Homo sapiens, UniProt O43186 1-299); conditions: protein: recombinant; tags: N-terminal GST; dsDNA, one strand shown
In short: as §1

ETV1 = ETV1 (Homo sapiens, UniProt P50549 1-477); conditions: protein: recombinant; tags: N-terminal GST; dsDNA, one strand shown
In short: as §1

Sequence of ETV1 (P50549 whole entry): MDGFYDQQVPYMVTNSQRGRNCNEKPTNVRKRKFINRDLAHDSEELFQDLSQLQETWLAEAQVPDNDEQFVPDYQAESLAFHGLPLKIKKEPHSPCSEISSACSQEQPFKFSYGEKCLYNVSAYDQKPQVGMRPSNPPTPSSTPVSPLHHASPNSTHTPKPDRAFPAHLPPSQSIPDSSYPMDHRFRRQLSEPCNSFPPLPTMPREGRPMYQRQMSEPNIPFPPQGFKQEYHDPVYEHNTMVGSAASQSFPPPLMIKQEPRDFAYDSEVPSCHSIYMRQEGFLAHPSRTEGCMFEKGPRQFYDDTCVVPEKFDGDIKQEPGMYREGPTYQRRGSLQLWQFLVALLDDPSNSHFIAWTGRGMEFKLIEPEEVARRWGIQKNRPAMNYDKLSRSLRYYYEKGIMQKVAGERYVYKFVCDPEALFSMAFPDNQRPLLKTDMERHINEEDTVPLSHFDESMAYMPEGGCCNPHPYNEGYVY
Sequence of ELF4 (Q99607 whole entry): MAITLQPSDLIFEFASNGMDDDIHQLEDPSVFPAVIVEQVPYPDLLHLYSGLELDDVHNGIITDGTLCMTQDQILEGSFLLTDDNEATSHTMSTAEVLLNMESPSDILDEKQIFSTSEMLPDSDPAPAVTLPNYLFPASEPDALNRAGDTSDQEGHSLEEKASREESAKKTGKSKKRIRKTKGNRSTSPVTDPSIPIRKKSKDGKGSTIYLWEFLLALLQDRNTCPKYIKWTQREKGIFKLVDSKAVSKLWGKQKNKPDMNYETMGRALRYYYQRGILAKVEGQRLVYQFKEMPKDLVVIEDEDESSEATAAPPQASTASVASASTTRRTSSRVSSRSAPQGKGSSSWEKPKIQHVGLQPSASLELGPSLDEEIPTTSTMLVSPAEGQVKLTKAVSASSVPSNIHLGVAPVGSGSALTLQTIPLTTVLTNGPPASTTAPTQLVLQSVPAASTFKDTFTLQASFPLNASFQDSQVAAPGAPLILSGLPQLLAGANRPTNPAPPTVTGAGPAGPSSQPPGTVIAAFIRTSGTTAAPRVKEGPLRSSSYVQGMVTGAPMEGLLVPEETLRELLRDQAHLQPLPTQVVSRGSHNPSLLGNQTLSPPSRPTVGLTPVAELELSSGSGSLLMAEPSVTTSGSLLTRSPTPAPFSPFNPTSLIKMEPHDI
Sequence of HSF1 (Q00613 whole entry): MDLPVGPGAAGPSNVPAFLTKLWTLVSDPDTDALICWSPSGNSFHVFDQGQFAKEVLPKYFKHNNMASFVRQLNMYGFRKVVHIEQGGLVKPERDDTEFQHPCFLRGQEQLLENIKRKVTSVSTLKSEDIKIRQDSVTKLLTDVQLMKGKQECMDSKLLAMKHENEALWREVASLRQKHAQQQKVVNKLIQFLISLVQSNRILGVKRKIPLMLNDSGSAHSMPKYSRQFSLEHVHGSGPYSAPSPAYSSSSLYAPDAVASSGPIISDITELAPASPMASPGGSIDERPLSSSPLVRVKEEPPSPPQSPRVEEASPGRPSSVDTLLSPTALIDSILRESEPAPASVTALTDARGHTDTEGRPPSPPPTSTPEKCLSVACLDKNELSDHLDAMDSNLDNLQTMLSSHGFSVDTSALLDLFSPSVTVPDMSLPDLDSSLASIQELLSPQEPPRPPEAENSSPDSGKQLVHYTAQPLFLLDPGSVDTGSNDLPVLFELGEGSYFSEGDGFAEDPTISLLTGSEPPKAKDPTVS
Sequence of SPIB (Q01892 whole entry): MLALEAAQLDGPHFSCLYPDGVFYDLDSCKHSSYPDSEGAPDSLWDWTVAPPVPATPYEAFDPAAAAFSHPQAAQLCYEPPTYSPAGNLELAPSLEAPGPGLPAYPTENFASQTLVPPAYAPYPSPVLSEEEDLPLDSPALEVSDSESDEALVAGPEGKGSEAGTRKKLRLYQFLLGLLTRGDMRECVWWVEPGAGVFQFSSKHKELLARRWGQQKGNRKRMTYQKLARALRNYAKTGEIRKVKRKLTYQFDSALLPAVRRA
Sequence of ELF1 (P32519 whole entry): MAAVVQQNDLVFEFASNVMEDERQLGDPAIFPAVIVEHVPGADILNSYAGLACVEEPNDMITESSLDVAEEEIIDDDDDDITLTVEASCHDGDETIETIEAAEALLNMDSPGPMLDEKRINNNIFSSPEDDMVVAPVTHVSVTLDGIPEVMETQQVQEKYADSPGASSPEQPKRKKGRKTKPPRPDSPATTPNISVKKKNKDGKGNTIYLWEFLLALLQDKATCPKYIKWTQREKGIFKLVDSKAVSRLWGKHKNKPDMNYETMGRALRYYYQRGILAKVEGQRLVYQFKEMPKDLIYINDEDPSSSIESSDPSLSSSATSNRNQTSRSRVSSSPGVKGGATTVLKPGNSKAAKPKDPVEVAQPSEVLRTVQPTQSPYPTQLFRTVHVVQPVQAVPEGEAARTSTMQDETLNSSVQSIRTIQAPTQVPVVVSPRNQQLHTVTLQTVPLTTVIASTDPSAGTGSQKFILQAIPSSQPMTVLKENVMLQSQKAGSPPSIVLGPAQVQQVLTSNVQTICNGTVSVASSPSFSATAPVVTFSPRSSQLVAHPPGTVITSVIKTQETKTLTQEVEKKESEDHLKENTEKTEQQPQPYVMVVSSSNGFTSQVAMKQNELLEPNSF
Sequence of ETV5 (P41161 whole entry): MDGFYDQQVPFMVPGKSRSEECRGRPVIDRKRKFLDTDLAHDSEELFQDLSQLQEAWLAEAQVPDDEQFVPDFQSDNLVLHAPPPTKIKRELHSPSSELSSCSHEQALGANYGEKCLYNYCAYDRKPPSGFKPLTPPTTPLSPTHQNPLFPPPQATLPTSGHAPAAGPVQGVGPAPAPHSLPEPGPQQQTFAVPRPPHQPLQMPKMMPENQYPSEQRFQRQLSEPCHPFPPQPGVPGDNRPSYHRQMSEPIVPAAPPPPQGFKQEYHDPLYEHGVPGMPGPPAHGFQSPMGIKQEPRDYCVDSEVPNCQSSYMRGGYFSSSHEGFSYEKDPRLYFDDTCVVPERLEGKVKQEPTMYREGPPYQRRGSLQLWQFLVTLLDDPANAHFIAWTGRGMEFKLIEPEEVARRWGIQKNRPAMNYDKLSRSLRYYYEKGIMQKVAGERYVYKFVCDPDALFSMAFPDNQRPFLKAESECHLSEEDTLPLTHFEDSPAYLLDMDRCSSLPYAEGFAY
Sequence of CRX (O43186 whole entry): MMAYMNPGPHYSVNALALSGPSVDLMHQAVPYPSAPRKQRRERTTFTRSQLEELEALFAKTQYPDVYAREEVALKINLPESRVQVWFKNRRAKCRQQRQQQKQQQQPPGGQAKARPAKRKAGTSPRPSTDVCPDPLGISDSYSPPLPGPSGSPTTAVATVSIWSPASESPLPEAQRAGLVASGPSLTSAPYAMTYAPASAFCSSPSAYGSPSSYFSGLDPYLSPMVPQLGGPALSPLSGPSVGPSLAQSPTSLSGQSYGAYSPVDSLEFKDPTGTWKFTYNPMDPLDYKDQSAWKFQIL

## CCCGGA
FLI1
  binding signal: 2.74 fold enrichment (6-mer frequency, TF over GST control)
ELK1
  binding signal: 2.61 fold enrichment (6-mer frequency, TF over GST control)
GABPA
  binding signal: 2.61 fold enrichment (6-mer frequency, TF over GST control)
ERG
  binding signal: 2.99 fold enrichment (6-mer frequency, TF over GST control)
ELF1
  binding signal: 2.87 fold enrichment (6-mer frequency, TF over GST control)
EHF
  binding signal: 2.95 fold enrichment (6-mer frequency, TF over GST control)
SPI1
  binding signal: 2.47 fold enrichment (6-mer frequency, TF over GST control)
SPIB
  binding signal: 3.06 fold enrichment (6-mer frequency, TF over GST control)
ELK3
  binding signal: 2.85 fold enrichment (6-mer frequency, TF over GST control)
FEV
  binding signal: 2.77 fold enrichment (6-mer frequency, TF over GST control)
ETV5
  binding signal: 3.14 fold enrichment (6-mer frequency, TF over GST control)
HSF1
  binding signal: 1.14 fold enrichment (6-mer frequency, TF over GST control)
SPIC
  binding signal: 2.52 fold enrichment (6-mer frequency, TF over GST control)
ELF4
  binding signal: 2.6 fold enrichment (6-mer frequency, TF over GST control)
ELK4
  binding signal: 2.16 fold enrichment (6-mer frequency, TF over GST control)
ETV2
  binding signal: 2.55 fold enrichment (6-mer frequency, TF over GST control)
ELF3
  binding signal: 2.88 fold enrichment (6-mer frequency, TF over GST control)
CRX
  binding signal: 1.03 fold enrichment (6-mer frequency, TF over GST control)
ETV1
  binding signal: 2.98 fold enrichment (6-mer frequency, TF over GST control)
